Test results as given in the supplement of paper PMC11732987, “Enantioselective OTUD7B fragment discovery through chemoproteomics screening and high-throughput optimisation” (Communications Chemistry, 2025).

What was measured:
Test in all cases: log2 ratio of Biotin-Ahx-Ub-VS probe labelling (compound/DMSO); higher = less target engagement, active = hit call of the paper (q ≤ 0.05, log2 ratio ≤ -1)
Settings in all cases: treatment time: 3 h
[1] = compound: CCC1N(CCc2sccc12)C(=O)CCl
In short: (§1)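 HEK293T lysate (495 µg per sample, in Tris/CHAPS/IGEPAL buffer with protease inhibitors) was treated in triplicate with compound at 50 or 200 µM or with DMSO for 3 h. It was then treated with Biotin-Ahx-Ub-VS (0.5 µM final) for 1 h. Labelled DUBs were NeutrAvidin-enriched, digested with LysC and trypsin, and run by diaPASEF LC-MS/MS. Median-normalised label-free quantities gave average log2 ratios compound/DMSO by unpaired t-test, using proteins with ≥2 unique peptides.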

[2] = compound: CN1c2ccccc2C(CS1(=O)=O)NC(=O)CCl
In short: as §1

[3] = compound: Cl.ClCC(=O)N1CCc2ncncc2C1
In short: as §1

[4] = compound: Cl.Cn1ncc2C(CCCc12)NC(=O)CCl
In short: as §1

[5] = compound: ClCC(=O)NC1CCOc2ccccc12
In short: as §1

[6] = compound: ClCC(=O)NC1CCCc2ccccc12
In short: (§2)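 The values are mean compound-versus-vehicle ratios derived by unpaired t-test. For 3 h, triplicate HEK293T lysate samples (495 µg each) were treated with compound at a series of concentrations or with vehicle, after which Biotin-Ahx-Ub-VS was added to 0.5 µM final for 1 h. Labelled deubiquitinases were enriched with NeutrAvidin, digested with LysC and trypsin, and analysed by diaPASEF LC-MS/MS. Ratios are log2 values from global-median-normalised Spectronaut label-free quantities, using proteins with two or more unique peptides.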

[7] = compound: ClCC(=O)N[C@@H]1CCCc2ccccc12
In short: as §2

[8] = compound: ClCC(=O)N[C@H]1CCCc2ccccc12
In short: as §2

[9] = compound: CCC1N(CCc2cc(OC)c(Cl)cc12)C(=O)CCl
In short: as §1

[10] = compound: CCCC1N(CCc2cc(OC)c(OC)cc12)C(=O)CCl
In short: as §1

[11] = compound: CN(Cc1cccc(Br)c1)C(=O)CCl
In short: as §1

[12] = compound: CN(Cc1cccc(OCc2ccccc2C)c1)C(=O)CCl
In short: as §1

[13] = compound: CN(Cc1ccccc1)C(=O)CCl
In short: as §1

[14] = compound: COc1ccc(CN(C)C(=O)CCl)cc1
In short: as §1

[15] = compound: COc1cccc(CN(CCCc2ccccc2)C(=O)CCl)c1
In short: as §1

[16] = compound: ClCC(=O)N1CCc2cc(Cl)c(Cl)cc2C1
In short: as §1

[17] = compound: ClCC(=O)N1CCc2nc(ncc2C1)-c1ccccc1
In short: as §1

[18] = compound: ClCC(=O)N1CCc2nocc2C1
In short: as §1

[19] = compound: ClCC(=O)N1CCc2scc(Br)c2C1
In short: as §1

[20] = compound: ClCC(=O)NC(C1CCCC1)c1cccs1
In short: as §1

Measured: log2 ratio of Biotin-Ahx-Ub-VS probe labelling

UCHL5 (UniProt Q9Y5K5)
UniProt Q9Y5K5, sequence (Q9Y5K5 whole entry): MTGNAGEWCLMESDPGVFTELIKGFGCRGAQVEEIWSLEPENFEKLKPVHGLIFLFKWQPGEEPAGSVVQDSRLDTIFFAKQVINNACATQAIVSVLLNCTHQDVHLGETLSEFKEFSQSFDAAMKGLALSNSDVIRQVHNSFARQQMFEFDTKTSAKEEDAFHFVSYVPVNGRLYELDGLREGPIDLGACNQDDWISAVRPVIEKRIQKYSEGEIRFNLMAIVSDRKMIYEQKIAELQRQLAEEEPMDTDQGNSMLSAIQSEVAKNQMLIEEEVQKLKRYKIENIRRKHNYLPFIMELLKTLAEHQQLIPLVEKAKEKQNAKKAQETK
active: [12]; compound concentration: 200uM -1.33 | [15]; compound concentration: 200uM -1.17 | [16]; compound concentration: 200uM -1.36
inactive: [1]; compound concentration: 50uM -0.261 | [1]; compound concentration: 200uM -0.413 | [2]; compound concentration: 50uM -0.312 | [2]; compound concentration: 200uM -0.412 | [3]; compound concentration: 50uM -0.053 | [3]; compound concentration: 200uM -0.389 | [4]; compound concentration: 50uM 0.0591 | [4]; compound concentration: 200uM -0.0343 | [5]; compound concentration: 50uM -0.0586 | [5]; compound concentration: 200uM -0.0877 | [6]; compound concentration: 0.78uM -0.151 | [6]; compound concentration: 1.56uM -0.0693 | [6]; compound concentration: 3.13uM -0.187 | [6]; compound concentration: 6.25uM -0.075 | [6]; compound concentration: 12.5uM -0.156 | [6]; compound concentration: 25uM -0.346 | [6]; compound concentration: 50uM -0.111 | [6]; compound concentration: 100uM -0.166 | [6]; compound concentration: 200uM -0.211 | [7]; compound concentration: 0.78uM -0.425 | [7]; compound concentration: 1.56uM -0.183 | [7]; compound concentration: 3.13uM -0.22 | [7]; compound concentration: 6.25uM -0.255 | [7]; compound concentration: 12.5uM -0.281 | [7]; compound concentration: 25uM -0.176 | [7]; compound concentration: 50uM -0.209 | [7]; compound concentration: 100uM -0.17 | [7]; compound concentration: 200uM -0.35 | [8]; compound concentration: 0.78uM -0.162 | [8]; compound concentration: 1.56uM -0.217 | [8]; compound concentration: 3.13uM -0.188 | [8]; compound concentration: 6.25uM 0.0176 | [8]; compound concentration: 12.5uM -0.23 | [8]; compound concentration: 25uM -0.161 | [8]; compound concentration: 50uM -0.0913 | [8]; compound concentration: 100uM -0.178 | [8]; compound concentration: 200uM -0.266 | [9]; compound concentration: 50uM -0.0479 | [9]; compound concentration: 200uM -0.725 | [10]; compound concentration: 50uM -0.464 | [10]; compound concentration: 200uM -0.644 | [11]; compound concentration: 50uM -0.213 | [11]; compound concentration: 200uM -0.442 | [12]; compound concentration: 50uM -0.735 | [13]; compound concentration: 50uM -0.356 | [13]; compound concentration: 200uM -0.432 | [14]; compound concentration: 50uM -0.288 | [14]; compound concentration: 200uM -0.317 | [15]; compound concentration: 50uM -0.37 | [16]; compound concentration: 50uM -0.0548 | [17]; compound concentration: 50uM 0.0333 | [17]; compound concentration: 200uM -0.459 | [18]; compound concentration: 50uM -0.287 | [18]; compound concentration: 200uM -0.349 | [19]; compound concentration: 50uM -0.0669 | [19]; compound concentration: 200uM -0.74 | [20]; compound concentration: 50uM -0.0991 | [20]; compound concentration: 200uM -0.214
